Screening results (PubChem)
This is a sample that favours compounds with a hit; in the whole collection about 1.2% have one here.
RXFP1 antag – RXFP1 (human) relaxin receptor antagonism. HEK293-RXFP1, relaxin-stimulated cAMP HTRF, 30 min; hits give low values. 350,000 tested, 0.59% active. Q9HBX9. activity change, negative = inhibition, % at 57.5 µM. AID 1259400;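 active = activity change of -60% or lower, but not beyond a set lower limit; inconclusive = change between -60% and -40%, or beyond the set limit; inactive = change above -40%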; also: % is scaled to controls: 0 for no effect and ±100 for the full control effect
Target sequence (Q9HBX9 whole entry, looked up): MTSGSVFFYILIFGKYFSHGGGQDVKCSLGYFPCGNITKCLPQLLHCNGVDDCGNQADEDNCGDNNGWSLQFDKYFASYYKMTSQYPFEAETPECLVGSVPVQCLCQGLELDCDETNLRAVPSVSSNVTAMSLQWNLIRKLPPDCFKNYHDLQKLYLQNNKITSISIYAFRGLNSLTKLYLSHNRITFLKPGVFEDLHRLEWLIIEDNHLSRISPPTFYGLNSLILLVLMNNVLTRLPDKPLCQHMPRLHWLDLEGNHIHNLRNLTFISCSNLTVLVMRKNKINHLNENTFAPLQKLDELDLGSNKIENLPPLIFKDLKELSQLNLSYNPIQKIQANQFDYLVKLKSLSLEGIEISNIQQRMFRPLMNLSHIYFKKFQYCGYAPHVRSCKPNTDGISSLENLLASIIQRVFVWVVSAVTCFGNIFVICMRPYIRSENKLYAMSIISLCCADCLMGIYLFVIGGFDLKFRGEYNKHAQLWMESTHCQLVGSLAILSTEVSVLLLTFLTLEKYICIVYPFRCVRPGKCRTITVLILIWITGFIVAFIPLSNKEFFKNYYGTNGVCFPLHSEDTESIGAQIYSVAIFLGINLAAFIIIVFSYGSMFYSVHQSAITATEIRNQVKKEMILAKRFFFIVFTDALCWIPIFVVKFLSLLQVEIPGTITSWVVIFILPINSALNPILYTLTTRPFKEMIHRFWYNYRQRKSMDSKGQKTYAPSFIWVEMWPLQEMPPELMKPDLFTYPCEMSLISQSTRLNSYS
Akt phos inh – inhibitors of Akt phosphorylation | Neuro2A IGF-stimulated pAkt S473 HTRF, 20 min; hits give low values | activity change, % for hits at 50 µM | 360,000 tested, 0.32% active; in the data active = activity change below about -80%; inconclusive = mostly about -51% to -80%; also: % is scaled to controls: 0 for no effect and ±100 for the full control effect
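Neuro2A cells (4,500/well, DMEM with 0.5% FBS) were treated with compound at a single 50 µM final concentration, stimulated with 6 nM IGF for 20 min at 37 °C, and lysed. Phospho-Akt Ser473 was read by HTRF as 665/615 ratio ×10^4.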
gsp antag – gsp mutant antagonism | gsp-mutant cells, cAMP HTRF, 30 min | Potency, µM (titrated, usually from 76.9 µM), for the others: at the top dose activity change, negative = inhibition, most hits filed as inhibitors | 340,000 tested, 0.4% active; calls by dose curve; cell line not stated here;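 also: intracellular cAMP measured with PDE inhibitor Ro 20-1724 present during compound exposure; potency is read from the fitted curve at half-maximal effect; % is scaled to controls: 0 for no effect and ±100 for the full control effect; nearly all actives have a fitted effect of over 65% in size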
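Cells, 2000/well, grown 16–24 h in DMEM 10% FBS with 0.5 mg/ml G418, then compounds plus […] (300 uM addition stock), 30 min at 37C. cAMP read by HTRF (cAMP-d2 and anti-cAMP antibody-K in lysis buffer) after 30 min RT.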
RXFP1 agonist – agonists of human relaxin receptor RXFP1. Potency, µM (doses to about 57.5 µM), for inactives: at the top dose activation, hits mostly activators. Q9HBX9. HEK293T-RXFP1 cAMP TR-FRET, 30 min; response scale: percent of porcine relaxin response, buffer zero. 370,000 tested, 0.3% active; active = well fitted activation curve with a large enough effect; inconclusive = small, poorly fitted or top-dose-only effect; also: potency is read from the fitted curve at half-maximal effect; % is scaled to controls: 0 for no effect and ±100 for the full control effect; nearly all actives have a fitted effect of over 60% in size
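Agonist response is measured as cAMP accumulation in an RXFP1-transfected HEK293T line under PDE4 inhibition. Values are scaled between buffer-only and 29 nM porcine relaxin, and EC50s come from standard Hill equation fits.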
gsp ag – gsp mutant agonism; gsp mutant cells, cAMP HTRF, 30 min; Potency, µM (series often up to 76.9 µM), without a hit: at the top dose activation (cAMP increase), hits mostly activators; 340,000 tested, 0.13% active; AID 624287; active = well fitted activation curve with a large enough effect; inconclusive = small, poorly fitted or top-dose-only effect, or another doubt; inactive = no such curve, though single readings can be large or run the other way; cell line not stated here;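 also: phosphodiesterase inhibitor Ro 20-1724 added with compounds to block cAMP breakdown; potency is read from the fitted curve at half-maximal effect; nearly all actives have a fitted effect of over 60% in size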
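Cells stably selected in G418 were plated at 2000/well, grown 16-24 hr, then given compounds in DMSO with the PDE inhibitor […] (300 uM solution added) for 30 min at 37C; cAMP was read by HTRF.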
* hit, by the source's call; i = inactive; ? = inconclusive; nt = no result shown; [ ] = dose if it differs, or a comment.

SMILES	RXFP1 antag	Akt phos inh	gsp antag	RXFP1 agonist	gsp ag
Cc1cc2oc(C(=O)Nc3ccc(S(=O)(=O)N(C)Cc4ccccc4)cc3)cc(=O)c2cc1C	-6	nt	nt	16%	nt
O=C(NCCc1ccccc1)c1ccc(CSc2nc3ccncc3n2Cc2ccccc2F)cc1	-21	nt	nt	0%	nt
Cc1c(C#N)c2ncn(Cc3ccccn3)c(=O)c2n1-c1ccccc1	7	i	28µM*	2%	10%
Cc1cc(=O)c2c(O)c3c(O)cc(=O)c4c3c3c(cc(O)c1c23)C(C)(C)C=4O	-10	nt	nt	nt	nt
NC(=O)c1nsc(C(=O)N(CC(=O)NC2CCCC2)c2ccc(F)c(Cl)c2)c1N	-65*	i	5%	1%	-19%
Cc1ccccc1-c1n[nH]c(=S)o1	9	-102%*	40%	16µM*	?
C=CCSc1nc2c(C(=O)OCC)nnn2c2ccccc12	-11	i	-2%	-1%	?
COc1ccc(C(C)=O)cc1CSc1nnc(Nc2ccc(C)cc2C)s1	5	i	-29%	2%	-14%[15.4 µM]
COC(=O)[C@H](Cc1ccccc1)NC(=O)NCc1cccs1	11	-94%*	-1%	3%	31%
CCC(=O)Nc1cccc(-c2cn3ccsc3n2)c1	-5	-105%*	-6%	0%	1%
CN(C)CCNCc1ccc(OC2CCCC2)cc1	2	-114%*	2%	6%	9%
CCOC(=O)C1CCN(c2nc3c(S(=O)(=O)c4ccc(Br)cc4)nnn3c3ccsc23)CC1	-8	nt	nt	15%	nt
Cc1ccc(NC(=O)CSc2n[nH]c(-c3ccc(F)cc3)n2)cc1F	-4	nt	nt	0%	nt
Oc1nc(Nc2ccc(F)cc2)sc1/C=C1\C=Nc2ccccc21	-104*	i	-26%	2%	12%[15.4 µM]
C=CCOc1c(Cl)cc(CNc2ccc(N(C)C)cc2)cc1OC	-103*	i	?	-14%	14%
N#Cc1c(N)nc(SCC(=O)NCCc2ccccc2)c(C#N)c1-c1cccs1	10	-89%*	0%	?	?
CCC(=O)N1CCN(c2ccccc2NC(=O)Cc2ccc(Cl)cc2)CC1	6	i	4%	0%	-24%
OC1(c2ccc(OC(F)F)cc2)CSC(=Nc2cccnc2)N1Cc1ccco1 (stereo unspecified)	-31	i	32µM*	4%	-17%
COc1cccc(N2CCN(c3ncnc4c3cnn4-c3ccc(C)cc3C)CC2)c1	nt	i	7.9µM*	2%	2%
O=C(COc1c(Br)cc(Br)c2cccnc12)N1CCCCC1	8	i	-4%	?	6.3µM*
O=C(NCCN1CCN(c2cccc(Cl)c2)CC1)c1ccc(CSc2nc3ccncc3[nH]2)cc1	-5	i	32µM*	3%	17%
CC(C)n1ncc2c(C(=O)NCC(=O)Nc3ccccc3Br)cc(C3CC3)nc21	-88*	i	-16%	-3%	27%
O=C(/C=C/c1ccccc1)NC(=S)Nc1ccc(CN2CCOCC2)cc1	-63*	i	?	2%	-2%[15.4 µM]
O/N=C/c1cn(-c2ccccc2)nc1-c1cccnc1	-19	i	-13%	1%	5%[15.4 µM]
CC1CCCCC1NC(=O)CCCCCn1c(=S)[nH]c2ccsc2c1=O (stereo unspecified)	-73*	nt	3%	4%	2%
SMILES	RXFP1 antag	Akt phos inh	gsp antag	RXFP1 agonist	gsp ag
COc1cc(C(=O)Nc2cccc(-c3nc4ncccc4o3)c2C)cc(OC)c1OC	-12	?	3%	7%	5%
Fc1ccc(CSc2ccc3nnc(-c4cccs4)n3n2)cc1	15	i	32µM*	0%	12%
C#Cc1ccc(-c2ccccc2F)cc1	9	nt	nt	nt	nt
Cc1ccc(-c2noc(CN(C3CCCCC3)S(=O)(=O)c3ccc(F)cc3)n2)cc1	3	nt	nt	0%	nt
COc1ccc2ccccc2c1/C=N/NC(=O)c1ccc([N+](=O)[O-])cc1	-20	i	13%	0%	-5%[15.4 µM]
Cc1ccc2[nH]c(=O)c(CN(Cc3ccco3)C(=O)N3CCOCC3)cc2c1	-13	i	?	-1%	-18%[15.4 µM]
COc1cc(OC)cc(N2C(=O)N(Cc3ccc(C(C)(C)C)cc3)c3ccccc3S2(=O)=O)c1	nt	nt	nt	0%	nt
CCCCCCCCOC(=O)CCc1c(C)[nH]c(=S)[nH]c1=O	-70*	i	6%	5%	14%
Cc1ccc(-c2csc(Nc3ccc(C(=O)O)cc3)[n+]2Cc2ccccc2)cc1	-26	i	-11%	13%	-3%
Cc1ccc(OCC(O)CNC2CCCC2)c(C)c1 (stereo unspecified)	7	i	12%	0%	-39%
CCCCOc1ccc(-n2nc(C)cc2C)nn1	-3	-101%*	-5%	-1%	-6%
COc1cc(OC)c(N(C)C(=O)c2cc3c(s2)-c2ccccc2OC3)cc1Cl	-1	nt	nt	0%	nt
Brc1ccc2nc(SCCOc3ccccc3)[nH]c2c1	nt	nt	nt	2%	nt
Cn1c(=O)c2ncn(CC(=O)Nc3ccc4c5c(cccc35)CC4)c2n(C)c1=O	-5	i	-3%	9%	32µM*
COc1cccc(NC(=O)c2nnn(Cc3ccc(OC)c(Br)c3)c2N)c1	nt	nt	nt	0%	nt
CC(C)(C)C1C/C(=C/c2ccccn2)C(=O)/C(=C/c2ccccn2)C1 (stereo unspecified)	-1	i	-21%	-2%	-23%
O=C(CCSc1ccc(Cl)cc1)c1cccs1	-15	-107%*	-5%	0%	-21%
COc1ccc([C@H]2CC(=O)C=C(c3ccc(CNC(=O)OC(C)(C)C)cc3)C2)cc1	nt	i	35µM*	0%	10%
CNC(=O)NC(=O)CSc1nc(-c2cccs2)c(C#N)c(=O)[nH]1	43	i	0%	14µM*	?
CCC(C)n1ncn(-c2ccc(N3CCN(c4ccc(OC[C@H]5CO[C@](Cn6cncn6)(c6ccc(Cl)cc6Cl)O5)cc4)CC3)cc2)c1=O (stereo partly specified)	-27	nt	nt	nt	nt
COc1cccc(C2C(C(=O)Nc3ccccc3OC)=C(C)Nc3nc4ccccc4n32)c1 (stereo unspecified)	nt	nt	nt	-3%	nt
CC(C)c1cc(=O)oc2c3c4c(cc12)CCCN4CCC3	-24	i	-1%	22%	-8%
CC(=O)N1CC(=O)N=C1SCC(=O)Nc1nc(C)c(-c2ccccc2)s1	-110*	i	?	-2%	-11%[15.4 µM]
CCOc1ccc(/C=C2\SC(=S)NC2=O)cc1OC	-73*	i	?	1%	-26%
